Bioassay records (PubChem)
Most compounds without a hit are left out; they make up all but 1.1% or so of the library.
CaV13 FRET inh = Primary screen for inhibitors of IQ motif and Ca2+-dependent inactivation inhibitor domain binding in CACNA1D, Förster resonance energy transfer in living cells, … | HEK cells, CFP/YFP FRET ICDI-IQ, plate reader, 10 min; percent FRET-ratio fall versus neutral wells | inhibition, % at 12.3 µM | hit rate 0.098% among 340,000 | AID 743397;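 active means mean replicate inhibition of at least 30% and at least 1% of replicates passing that level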;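 further: 0% = median of the neutral control wells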
ABCB6 inh 2 = inhibitors of human ABC transporter ABCB6; AID 602162; fluorescence ratio to DMSO, % at 10 µM; hit rate 0.19% among 360,000; K562-ABCB6 porphyrin accumulation, flow cytometry, 1 h; active compounds read low;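 active means fluorescence ratio to DMSO below 75%, the collection mean minus 3 SD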;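 further: signal is porphyrin accumulated inside mitochondria; 100% equals median channel fluorescence of DMSO control wells; lower ratio means ABCB6 inhibition with less porphyrin fluorescence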
VLA-4 inh = inhibition in a human VLA-4 binding assay | P13612 | VLA-4 expressing cells, ligand binding flow cytometry | hit rate 0.2% among 330,000 | inhibition, % (about 7 µM as worked out from the volumes in the protocol); in the data active means inhibition above about 50%
Target sequence (P13612 whole entry, looked up): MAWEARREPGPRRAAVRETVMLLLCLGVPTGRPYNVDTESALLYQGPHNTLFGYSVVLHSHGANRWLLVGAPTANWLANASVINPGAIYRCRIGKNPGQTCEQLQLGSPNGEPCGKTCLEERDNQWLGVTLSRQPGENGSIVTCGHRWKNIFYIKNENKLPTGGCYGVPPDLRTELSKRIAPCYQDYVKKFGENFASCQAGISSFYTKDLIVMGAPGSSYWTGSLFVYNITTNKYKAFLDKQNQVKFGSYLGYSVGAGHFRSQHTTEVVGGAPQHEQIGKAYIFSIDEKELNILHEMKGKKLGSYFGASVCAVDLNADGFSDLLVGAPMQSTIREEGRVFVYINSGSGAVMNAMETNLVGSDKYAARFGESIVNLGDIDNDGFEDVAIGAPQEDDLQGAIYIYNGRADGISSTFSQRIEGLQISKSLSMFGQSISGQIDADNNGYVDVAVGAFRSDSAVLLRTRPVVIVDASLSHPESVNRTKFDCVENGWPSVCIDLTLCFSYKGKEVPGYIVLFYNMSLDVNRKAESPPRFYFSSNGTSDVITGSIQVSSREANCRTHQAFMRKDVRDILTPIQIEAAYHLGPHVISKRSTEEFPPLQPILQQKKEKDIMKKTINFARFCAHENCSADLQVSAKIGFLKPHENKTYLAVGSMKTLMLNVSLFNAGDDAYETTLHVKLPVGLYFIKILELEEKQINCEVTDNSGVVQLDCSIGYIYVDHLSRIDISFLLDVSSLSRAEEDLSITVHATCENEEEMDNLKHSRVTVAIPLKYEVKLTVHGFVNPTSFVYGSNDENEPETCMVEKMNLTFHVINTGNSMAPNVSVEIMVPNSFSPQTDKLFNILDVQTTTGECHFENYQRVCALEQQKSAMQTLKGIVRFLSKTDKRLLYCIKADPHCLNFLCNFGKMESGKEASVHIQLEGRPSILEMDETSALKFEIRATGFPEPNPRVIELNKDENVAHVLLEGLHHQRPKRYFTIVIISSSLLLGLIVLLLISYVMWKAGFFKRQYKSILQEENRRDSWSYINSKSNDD
Exocytosis inh = blocks lytic granule exocytosis | TALL-104 LAMP-1 surface exposure, flow cytometry; cells stimulated with thapsigargin and PMA | inhibition, % at 10 µM | hit rate 0.66% among 360,000 | AID 651702;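 active means inhibition above about 55%, limit read from the data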
An asterisk follows results filed as active.

How did Cn1cc(CCOCc2ccc(Br)cc2)c2ccccc21 do in these assays?
CaV13 FRET inh: -8

Results for O=[N+]([O-])c1c(Nc2ccccc2O)cc(Cl)c2nonc12 ?
CaV13 FRET inh: -4; ABCB6 inh 2: 89; VLA-4 inh: 35; Exocytosis inh: 61*

What do the screens show for `CC(C)(C)c1ccc(C(=O)CCCSC2=C(C#N)C(c3ccco3)C3=C(CCCC3=O)N2)cc1` (stereo not given)?
CaV13 FRET inh: -5; ABCB6 inh 2: 57*; VLA-4 inh: 17; Exocytosis inh: 1

What do the screens show for `O=c1[nH]c(=O)c2nc(-c3ccc(Cl)cc3)cnc2[nH]1`?
CaV13 FRET inh: 100*; ABCB6 inh 2: 93; VLA-4 inh: 14; Exocytosis inh: 0

How did CCOc1cc(/C=C(\C#N)C(=O)Nc2cccc(C(=O)O)c2)ccc1OCc1ccccc1Cl do in these assays?
CaV13 FRET inh: -5; ABCB6 inh 2: 89; VLA-4 inh: 0; Exocytosis inh: 81*

How did COC(=O)c1ccc(CSc2ccc3nnc(-c4ccc(F)cc4)n3n2)o1 do in these assays?
CaV13 FRET inh: -5; ABCB6 inh 2: 90; VLA-4 inh: -8; Exocytosis inh: 4

Results for O=C(c1cc(F)c(F)cc1Cl)N1CCN(CCc2ccccc2)CC1 ?
CaV13 FRET inh: -7; ABCB6 inh 2: 92; VLA-4 inh: 12; Exocytosis inh: 2

How did CCOc1ccc(NC(=O)CSc2ccc3nnc(-c4cccnc4)n3n2)cc1 do in these assays?
CaV13 FRET inh: -9; ABCB6 inh 2: 100; VLA-4 inh: 12; Exocytosis inh: 0

How did CC(=O)c1ccc(NC(=O)Nc2ccc(S(=O)(=O)N3CCCC3)cc2)cc1 do in these assays?
CaV13 FRET inh: -5; ABCB6 inh 2: 99; VLA-4 inh: 23; Exocytosis inh: -2

How did C#CCOCCOCCOCCNc1nc(N2CCN(C(=O)C([C@@H](C)CC)n3cc(C(N)Cc4ccc(O)cc4)nn3)CC2)nc(N2CCN(C(=O)[C@H](CCC(=O)O)n3cc(C(N)Cc4ccc(O)cc4)nn3)CC2)n1 (stereo not given in full) do in these assays?
ABCB6 inh 2: 96; Exocytosis inh: 64*

What do the screens show for `CC(C)C(NC(=O)c1ccc(F)cc1)C(=O)N1CCN(C(=O)c2ccco2)CC1` (stereo not given)?
CaV13 FRET inh: -5; ABCB6 inh 2: 100; VLA-4 inh: -3; Exocytosis inh: 23

How did Cc1c(C)c2ccc(OS(C)(=O)=O)c(C)c2oc1=O do in these assays?
CaV13 FRET inh: -4; ABCB6 inh 2: 69*; VLA-4 inh: 8; Exocytosis inh: -3

Results for CC(=O)c1cc(NC(=O)c2ccccc2)c(=O)oc1C ?
CaV13 FRET inh: -5; ABCB6 inh 2: 96; VLA-4 inh: -6; Exocytosis inh: -3

What do the screens show for `CSC1=NSC2=NC(=O)/C(=C/c3coc4ccc(O)cc4c3=O)C(=N)N12`?
CaV13 FRET inh: 126*; ABCB6 inh 2: 303; VLA-4 inh: -207; Exocytosis inh: -4

Results for FC(F)(F)c1nnc(-c2ccccc2)nc1Sc1ccccc1 ?
CaV13 FRET inh: -1; ABCB6 inh 2: 97; VLA-4 inh: 23; Exocytosis inh: 33

What do the screens show for `CCCCc1nnn2c1C1c3cc(-c4cccnc4)ccc3CCN1C(=O)C2` (stereo not given)?
CaV13 FRET inh: -3

What do the screens show for `Cc1ccc(S(=O)(=O)Nc2ccc(Nc3ccccc3)cc2)cc1`?
CaV13 FRET inh: 68*; ABCB6 inh 2: 99; VLA-4 inh: -5; Exocytosis inh: -1

What do the screens show for `CCOc1ccc(N2C(=O)CC(N(CCc3ccc(S(N)(=O)=O)cc3)C(C)=O)C2=O)cc1` (stereo not given)?
CaV13 FRET inh: -5; ABCB6 inh 2: 94; VLA-4 inh: 10; Exocytosis inh: -2

How did O=C(CCN1C(=O)/C(=C\c2cccc(Br)c2)SC1=S)NCCCN1CCOCC1 do in these assays?
CaV13 FRET inh: -3; ABCB6 inh 2: 77; VLA-4 inh: -8; Exocytosis inh: 75*

What do the screens show for `CC(=O)Nc1ccc2nc(-c3cccs3)[nH]c2c1`?
ABCB6 inh 2: 95; VLA-4 inh: 94*; Exocytosis inh: -1

What do the screens show for `C=CCN(c1ccccc1Cl)S(=O)(=O)c1cccc(C(=O)OCC(=O)N(C)C2CCS(=O)(=O)C2)c1` (stereo not given)?
CaV13 FRET inh: 0; ABCB6 inh 2: 69*; VLA-4 inh: -14; Exocytosis inh: 0

What do the screens show for `CCOc1cccc2sc(N(CCCN(C)C)C(=O)c3ccc(S(=O)(=O)N(C)Cc4ccccc4)cc3)nc12`?
CaV13 FRET inh: -3; ABCB6 inh 2: 93; VLA-4 inh: 13; Exocytosis inh: 47

How did O=C(Nc1cccc(S(=O)(=O)NC2=NCCC2)c1)c1cc(=O)[nH]c2ccccc12 do in these assays?
CaV13 FRET inh: -6; ABCB6 inh 2: 97; VLA-4 inh: 14; Exocytosis inh: -2

How did O=C(Cn1cc(C(F)(F)F)cc(Cl)c1=O)NCCc1ccccc1 do in these assays?
CaV13 FRET inh: -5; ABCB6 inh 2: 96; VLA-4 inh: 5; Exocytosis inh: -4

Results for CNc1sc(C(=O)c2cccs2)c(N)c1-c1nc2ccccc2s1 ?
CaV13 FRET inh: -6; ABCB6 inh 2: 112; VLA-4 inh: -16; Exocytosis inh: 65*

How did CCC(C(=O)NCc1ccccc1)n1c(-c2cccs2)nc2ccccc21 (stereo not given) do in these assays?
CaV13 FRET inh: -9; Exocytosis inh: 8

How did Cc1ccc(OCC(=O)NNc2c3ccccc3nc3ccccc23)cc1 do in these assays?
CaV13 FRET inh: 48*; ABCB6 inh 2: 94; VLA-4 inh: 2; Exocytosis inh: 3

Results for CN1CCN(/N=C/c2c3ccccc3c(Cl)c3ccccc23)CC1 ?
CaV13 FRET inh: -3; ABCB6 inh 2: 97; VLA-4 inh: 57*; Exocytosis inh: 52

How did Cc1ccc(S(=O)(=O)N2[C@@H](c3ccc(Cl)cc3)C(C(=O)O)=C[C@H]2C(C)(C)C)cc1 do in these assays?
CaV13 FRET inh: -2; ABCB6 inh 2: 102; VLA-4 inh: -3; Exocytosis inh: 0

What do the screens show for `CS(=O)(=O)c1ccc(S(=O)CC(=O)OCc2ccccc2)c([N+](=O)[O-])c1` (stereo not given)?
CaV13 FRET inh: -4; ABCB6 inh 2: 108; Exocytosis inh: 97*

Results for COCCN1C(=O)/C(=C/c2ccc(OCc3ccc(C(=O)O)cc3)c(OC)c2)SC1=Nc1ccccc1 ?
CaV13 FRET inh: -13; ABCB6 inh 2: 102; VLA-4 inh: 2; Exocytosis inh: 79*

How did Cc1cccn2c(=O)c3cc(C(=O)NC(C)c4ccccc4)c(=N)n(CCCn4ccnc4)c3nc12 (stereo not given) do in these assays?
CaV13 FRET inh: 75*; ABCB6 inh 2: 99; VLA-4 inh: 14; Exocytosis inh: -4

Results for COC(=O)[C@]12C[C@H](CC(=O)NCc3ccc(OC)c(OC)c3)C(=O)N(CCC3=CCCCC3)C1=C[C@H](COCc1ccccc1)O[C@@H]2C ?
CaV13 FRET inh: -7

What do the screens show for `CCN1C/C(=C/c2cccc([N+](=O)[O-])c2)C(=O)/C(=C/c2cccc([N+](=O)[O-])c2)C1`?
CaV13 FRET inh: -5; ABCB6 inh 2: 93; VLA-4 inh: 39; Exocytosis inh: 64*

How did CCC(C)CN1C(=O)CN(S(C)(=O)=O)CC1(C)C(=O)NC(C)C (stereo not given) do in these assays?
CaV13 FRET inh: -6; Exocytosis inh: 3

Results for CC1CN(C(=O)COC(=O)c2cncc(Br)c2)CC(C)O1 (stereo not given) ?
CaV13 FRET inh: -9; ABCB6 inh 2: 96; Exocytosis inh: 6

What do the screens show for `C=CCOC(=O)C1=C(C)NC(=S)NC1/C=C/c1ccccc1` (stereo not given)?
CaV13 FRET inh: -11; ABCB6 inh 2: 92; VLA-4 inh: 7; Exocytosis inh: 66*

How did COC(=O)c1cc2c(c3c4cc(C)ccc4n(S(=O)(=O)c4ccc(OC)cc4)c13)C(=O)N(C)C2 do in these assays?
CaV13 FRET inh: -10
